Compound activity as filed in PubChem.
In the library only some 2.5% were active in any assay of this set; here they are far more common.
ATG4B inh – ATG4B (human) cysteine protease inhibition | Q9Y4P1 | ATG4B cleavage of LC3-PLA2, NBD-HPC fluorescence, 1 h | inhibition, % at 8.33 µM | 340,000 tested, 0.51% active | AID 504462; in the data active = inhibition above about 40%
Target sequence (Q9Y4P1 whole entry, looked up): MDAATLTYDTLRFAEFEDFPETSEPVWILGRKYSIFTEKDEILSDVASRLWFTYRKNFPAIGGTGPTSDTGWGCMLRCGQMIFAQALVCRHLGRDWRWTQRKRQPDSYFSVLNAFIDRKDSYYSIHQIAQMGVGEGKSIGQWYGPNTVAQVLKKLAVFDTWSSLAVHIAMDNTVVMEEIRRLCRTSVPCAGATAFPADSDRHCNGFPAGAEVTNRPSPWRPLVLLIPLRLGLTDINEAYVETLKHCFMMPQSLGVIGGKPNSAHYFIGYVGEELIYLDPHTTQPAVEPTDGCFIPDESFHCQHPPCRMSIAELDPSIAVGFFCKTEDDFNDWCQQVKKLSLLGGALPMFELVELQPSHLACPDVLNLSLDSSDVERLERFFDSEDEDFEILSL
AI-2 QS modul – modulators of Vibrio harveyi AI-2 quorum sensing system. Vibrio harveyi JMH597 AI-2 luminescence/OD600 ratio, 9 h; stronger effect = lower value; strain lacks LuxN and CqsS sensors; 0 = neutral-control median. activity change, % at 7.5 µM. 300,000 tested, 0.4% active; in the data active = activity change below about -75%, passing the limit was not always enough;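 also: luminescence divided by OD600 gain over 9 h not by final OD600 alone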
Efflux pump mplx – inhibitors of Candida antifungal efflux pumps expressed in yeast; S. cerevisiae Candida pump triplex, Nile Red efflux; inhibition, % at 10 µM; 330,000 tested, 0.44% active;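 active = plate passing quality check with inhibition over a set limit, or well fluorescence over plate mean plus 4 SD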;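 also: Nile Red retained in pooled yeast measured as flow cytometry median fluorescence; 0% = buffer negative control and 100% = Enniatin B positive control; higher means more Nile Red kept so more efflux inhibition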
Mot1-301 SUMO – inhibitors of SUMOylation pathway: yeast Mot1-301 growth rescue; S. cerevisiae Mot1-301 growth rescue, ATP luminescence, 38.5C; percent above DMSO median, 100 means doubled; growth rescue, % at 18.8 µM; 320,000 tested, 1% active; AID 2716;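 active = every valid replicate shows activation above 250% relative to neutral control wells; inactive = the rest, any valid replicate at or below 250%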;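 also: OY570 slx delta 5 strain wells were the positive control but not used for scaling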
V-ATPase pHluor – regulators of yeast V-ATPase proton transport | S. cerevisiae, pHLuorin cytosolic pH fluorescence | response, % at 10 µM | 350,000 tested, 0.37% active | AID 504577; in the data active = response mostly above about 7.3%, no sharp cut-off; inactive = mostly below about 5.4%; also: actives read high
ATG4B confirm – confirmation of human ATG4B inhibitors; shares compounds with ATG4B inh; ATG4B protease fluorescent substrate cleavage assay; inhibition, % at 8.33 µM; 320 tested, 92% active; AID 504757; in the data active = inhibition above about 39%
PLA2 counter – inhibits human PLA2, flagging false ATG4B inhibitors | purified PLA2, NBD-C6-HPC fluorescence, 45 min | AID 588402 | inhibition, % at 8.33 µM | shares compounds with ATG4B inh | 1,600 tested, 66% active; in the data active = inhibition above about 50%
Target sequence (P04054 whole entry, looked up): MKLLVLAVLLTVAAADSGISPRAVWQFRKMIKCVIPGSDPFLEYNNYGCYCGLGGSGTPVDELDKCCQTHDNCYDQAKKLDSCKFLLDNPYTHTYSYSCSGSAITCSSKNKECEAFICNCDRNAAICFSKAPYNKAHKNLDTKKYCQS
* = called active by the depositor.

For Cc1ccsc1/C=N/Nc1ccc(F)cc1F the results were ATG4B inh 12, AI-2 QS modul -8, Efflux pump mplx 0, Mot1-301 SUMO 27 and V-ATPase pHluor -5.
Screening CCCN1CCN(CC(=O)Nc2nc3ccccc3s2)CC1 returned ATG4B inh -2, AI-2 QS modul -3, Efflux pump mplx 0, Mot1-301 SUMO 131 and V-ATPase pHluor -3.
CC(C)NC(=O)C1CCN(C2CCN(Cc3ccc4cccc(F)c4n3)CC2)CC1 was read as ATG4B inh 4, AI-2 QS modul 16, Efflux pump mplx 0, Mot1-301 SUMO 6 and V-ATPase pHluor 2.
Screening O=C(CCn1c2c(c3ccccc31)CCCC2)NNC(=O)c1ccc(Cl)c([N+](=O)[O-])c1 returned ATG4B inh 52*, AI-2 QS modul 14, Efflux pump mplx 0, Mot1-301 SUMO -8, V-ATPase pHluor -3 and PLA2 counter 61*.
`Fc1ccc(C2CC(c3ccco3)=Nc3ccccc3S2)cc1` (configuration not stated) gave ATG4B inh 46*, AI-2 QS modul 7, Efflux pump mplx 0, Mot1-301 SUMO -6, V-ATPase pHluor 1 and PLA2 counter 67*.
`CCc1nc(SCC(=O)N2CC(=O)Nc3ccccc32)c2c(C)c(C)sc2n1` gave ATG4B inh 71*, AI-2 QS modul 16, Efflux pump mplx 0, Mot1-301 SUMO 130, V-ATPase pHluor 2 and PLA2 counter 77*.
N#Cc1c(N2CCCC2)nc(N)c2c(N)nc(N3CCCC3)cc12 was read as ATG4B inh 74*, AI-2 QS modul 18, Efflux pump mplx 0, Mot1-301 SUMO -19, V-ATPase pHluor 5, ATG4B confirm 26 and PLA2 counter 40.
`Cc1ccccc1C(=O)Nc1sc(C)c(C)c1C(=O)c1ccccc1` gave ATG4B inh 41*, AI-2 QS modul 4, Efflux pump mplx 0, Mot1-301 SUMO 4, V-ATPase pHluor 2 and PLA2 counter 61*.
`COc1ccccc1NC(=O)c1ccc2nc(C)c(C)nc2c1` gave ATG4B inh -10, AI-2 QS modul 16, Efflux pump mplx 0, Mot1-301 SUMO 3 and V-ATPase pHluor -2.
Fc1cccc(NC(=S)NCc2ccccc2Cl)c1 was read as ATG4B inh 40*, AI-2 QS modul -20, Efflux pump mplx 0, Mot1-301 SUMO 6, V-ATPase pHluor -1 and PLA2 counter 49.
Cc1ccc(C)c(NC(=O)COC(=O)COc2cccc3c2OC(C)(C)C3)c1 was read as ATG4B inh -3, AI-2 QS modul 15, Efflux pump mplx 0, Mot1-301 SUMO 5 and V-ATPase pHluor -2.
O=C(COC(=O)Cc1c(Cl)cccc1Cl)Nc1ccccc1-c1ccccc1 was read as ATG4B inh 10, AI-2 QS modul 4, Efflux pump mplx 0 and V-ATPase pHluor 0.
`Oc1ccc(N=Nc2nc(-c3ccccc3)c(-c3ccccc3)[nH]2)cc1` gave ATG4B inh 48*, AI-2 QS modul 28, Efflux pump mplx 0, Mot1-301 SUMO -3, V-ATPase pHluor 0, ATG4B confirm 67* and PLA2 counter 40.
For Cc1cccc(N=Nc2c(C)nn(-c3ccccc3)c2N)c1C the results were ATG4B inh 82*, AI-2 QS modul 18, Efflux pump mplx 0, Mot1-301 SUMO 110, V-ATPase pHluor 1 and PLA2 counter 90*.
CCOC(=O)c1ccc(NC(=O)NCc2ccccc2)cc1 was read as ATG4B inh 49*, AI-2 QS modul -21, Efflux pump mplx 0, Mot1-301 SUMO -3, V-ATPase pHluor -4 and PLA2 counter 56*.
COc1cccc(/C=N/NC(=O)c2[nH]c(C)c(C(=O)N/N=C/c3cccc(OC)c3O)c2C)c1O was read as ATG4B inh 62*, AI-2 QS modul 5, Efflux pump mplx 0, Mot1-301 SUMO 25, V-ATPase pHluor -3, ATG4B confirm 33 and PLA2 counter 24.
For O=C(O)C1Nc2c(Cl)cc(Cl)cc2C2C=CCC12 (configuration not stated) the results were ATG4B inh 65*, AI-2 QS modul 23, Efflux pump mplx 0, Mot1-301 SUMO 17, V-ATPase pHluor 1, ATG4B confirm 21 and PLA2 counter 46.
Cc1c(Cl)cccc1NC(=O)COC(=O)c1c2c(nc3ccccc13)CCN(Cc1ccccc1)C2 was read as ATG4B inh 74*, AI-2 QS modul 29, Efflux pump mplx 0, Mot1-301 SUMO -3, V-ATPase pHluor -1 and PLA2 counter 85*.
Screening O=C(CNC1CCCCCC1)Nc1ccccc1N1CCCCC1 returned ATG4B inh 46*, AI-2 QS modul 15, Efflux pump mplx 0, Mot1-301 SUMO -14, V-ATPase pHluor -3 and PLA2 counter 53*.
Screening COc1ccccc1NS(=O)(=O)c1ccc(C)c(C(=O)NCCCN2CCCC2=O)c1 returned ATG4B inh -5, AI-2 QS modul 1, Efflux pump mplx 0, Mot1-301 SUMO -4 and V-ATPase pHluor 0.
Screening S=C(Nc1ccc(Cl)c(Cl)c1)NC1CCCCC1 returned ATG4B inh 48*, AI-2 QS modul 24, Efflux pump mplx 0, Mot1-301 SUMO 22, V-ATPase pHluor 3 and PLA2 counter 40.
Screening CCCCn1c(=N)n(CC(O)c2ccccc2)c2ccccc21 (configuration not stated) returned ATG4B inh 6, AI-2 QS modul 37, Efflux pump mplx 0, Mot1-301 SUMO 12 and V-ATPase pHluor 6.
`COc1cccc(NC(=O)CN(C)C(=O)/C=C/c2cn(-c3ccccc3)nc2-c2ccc(C)cc2)c1` gave ATG4B inh -12, AI-2 QS modul 6, Efflux pump mplx 0, Mot1-301 SUMO -8 and V-ATPase pHluor 1.
`O=c1c2ccccc2nc(SCc2cn3ccsc3n2)n1-c1ccccc1F` gave ATG4B inh 66*, AI-2 QS modul 28, Efflux pump mplx 0, Mot1-301 SUMO 173, V-ATPase pHluor -5 and PLA2 counter 72*.
Screening NC(=O)Cc1ccc(C(=O)c2ccc(Cl)cc2)s1 returned ATG4B inh 57*, AI-2 QS modul 12, Efflux pump mplx 0, Mot1-301 SUMO -26, V-ATPase pHluor -1 and PLA2 counter 51*.
